PubChem BioAssay (NCI)
This is part of a sample that, as a whole, favours compounds with a hit. Of some 83,000 tested, about 20% had one in any assay.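 In brief: 96-well plates, 48 h treatment, single concentration, percent growth endpoint.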 Activity calls are given as the source filed them. Rule for the calls: active = growth percent below 10; inactive = the rest.

Legend:
Assay in all cases: NCI-60 one-dose screen, 48 h (100 = growth as untreated, 0 = no growth, -100 = all killed)
Settings in all cases: 10 µM
SR leukemia = tested on: SR leukemia
RPMI-8226 leukemia = tested on: RPMI-8226 leukemia
OVCAR-8 ovarian = tested on: OVCAR-8 ovarian
OVCAR-5 ovarian = tested on: OVCAR-5 ovarian
OVCAR-4 ovarian = tested on: OVCAR-4 ovarian
SK-OV-3 ovarian = tested on: SK-OV-3 ovarian
IGROV1 ovarian = tested on: IGROV1 ovarian
OVCAR-3 ovarian = tested on: OVCAR-3 ovarian
HS 578T breast = tested on: HS 578T breast
NCI/ADR-RES ovarian = tested on: NCI/ADR-RES ovarian

Measured: growth

NS(=O)(=O)c1ccc(NC(=O)CSc2ccc(-c3ccc(Cl)cc3)nn2)c(Br)c1
inactive: SR leukemia 66.4% | RPMI-8226 leukemia 72.5% | OVCAR-5 ovarian 73.3% | OVCAR-4 ovarian 29.8% | SK-OV-3 ovarian 60.2% | IGROV1 ovarian 63.4% | NCI/ADR-RES ovarian 70%
active: OVCAR-8 ovarian 3.04% | OVCAR-3 ovarian 7.69% | HS 578T breast 4.72%

N#Cc1ccc(-c2nn(-c3ccc(C(=O)O)cc3)cc2CNc2cc(Cl)cc(C(F)(F)F)c2)cc1
active: SR leukemia 1.72% | RPMI-8226 leukemia 1.01% | HS 578T breast -0.292% | NCI/ADR-RES ovarian 1.78%
inactive: OVCAR-8 ovarian 20.1% | OVCAR-5 ovarian 59.8% | OVCAR-4 ovarian 27.8% | SK-OV-3 ovarian 55.2% | IGROV1 ovarian 34.7% | OVCAR-3 ovarian 22%

O=[N+]([O-])c1ccc(-c2nc(-c3ccccc3)c(-c3ccccc3)n2-c2ccc(S(=O)(=O)Nc3ncccn3)cc2)cc1
inactive: SR leukemia 45% | RPMI-8226 leukemia 33% | OVCAR-8 ovarian 54.5% | OVCAR-5 ovarian 72.8% | OVCAR-4 ovarian 66.7% | SK-OV-3 ovarian 104% | IGROV1 ovarian 74.3% | OVCAR-3 ovarian 51.7% | HS 578T breast 37.3% | NCI/ADR-RES ovarian 42.4%

CN1C(=O)N(C)C2SC(N/N=C/C=C/c3ccccc3)=NC21 (stereo not given)
inactive: SR leukemia 13.2% | RPMI-8226 leukemia 77.1% | OVCAR-8 ovarian 93.1% | OVCAR-5 ovarian 92.8% | OVCAR-4 ovarian 72.4% | SK-OV-3 ovarian 98.4% | IGROV1 ovarian 68.5% | OVCAR-3 ovarian 28.8% | HS 578T breast 89.7% | NCI/ADR-RES ovarian 73.9%

COc1cnc2c(c1)C(=O)c1c-2n(CCCNC(C)C)c(=O)c2cc(OC)c(OC)cc12
inactive: OVCAR-8 ovarian 37% | OVCAR-5 ovarian 70.8% | OVCAR-4 ovarian 28.2% | SK-OV-3 ovarian 22.1% | IGROV1 ovarian 32% | HS 578T breast 103% | NCI/ADR-RES ovarian 29.1%
active: SR leukemia 2.52% | RPMI-8226 leukemia -14.8% | OVCAR-3 ovarian 5.2%

CCN1CCN(Cc2ccc(C(=O)Nc3cccc(-c4cn(-c5ccc6oc(=O)ccc6c5)nn4)c3)cc2C(F)(F)F)CC1
inactive: SK-OV-3 ovarian 25.4%
active: SR leukemia -51.6% | RPMI-8226 leukemia -40.7% | OVCAR-8 ovarian -100% | OVCAR-5 ovarian -100% | OVCAR-4 ovarian -100% | IGROV1 ovarian -100% | OVCAR-3 ovarian -100% | HS 578T breast -21.6% | NCI/ADR-RES ovarian -100%

CC(=O)Nc1ccc(-c2cn(-c3cccc(C(=O)Nc4cc(CN5CCOCC5)cc(C(F)(F)F)c4)c3)nn2)cn1
inactive: NCI/ADR-RES ovarian 67.9%
active: SR leukemia 0.486% | RPMI-8226 leukemia 2.68% | OVCAR-8 ovarian -37% | OVCAR-5 ovarian -95% | OVCAR-4 ovarian -82.6% | SK-OV-3 ovarian -67.6% | IGROV1 ovarian -84.6% | OVCAR-3 ovarian -54.5% | HS 578T breast -46.2%

O=C(CNc1nc(-c2ccccc2)cs1)Nc1ccc(Cl)cc1
active: SR leukemia -18.7% | RPMI-8226 leukemia 2.96% | OVCAR-8 ovarian -28.8% | OVCAR-5 ovarian -95.4% | OVCAR-4 ovarian -33.8% | SK-OV-3 ovarian -82.9% | IGROV1 ovarian -78.6% | OVCAR-3 ovarian -36.6% | HS 578T breast -3.04% | NCI/ADR-RES ovarian -30.3%

CN1CCO/C1=C(/NC(=O)c1ccc(Cl)cc1)[P+](c1ccccc1)(c1ccccc1)c1ccccc1
inactive: SR leukemia 80.9% | RPMI-8226 leukemia 24.8% | OVCAR-8 ovarian 89% | OVCAR-5 ovarian 92.1% | OVCAR-4 ovarian 83.3% | SK-OV-3 ovarian 106% | IGROV1 ovarian 59.4% | OVCAR-3 ovarian 64.1% | HS 578T breast 93.7% | NCI/ADR-RES ovarian 103%

Cc1ccc(/C(CSc2nnc(-c3c[nH]c4ccccc34)n2-c2ccccc2)=N/O)cc1
active: SR leukemia 9.79% | RPMI-8226 leukemia -19.1% | OVCAR-8 ovarian -27.8% | OVCAR-5 ovarian -48.9% | OVCAR-4 ovarian -87.2% | IGROV1 ovarian -62.4% | HS 578T breast -53.5% | NCI/ADR-RES ovarian -68.4%
inactive: SK-OV-3 ovarian 11.5% | OVCAR-3 ovarian 14.7%

COc1ccc(/C(CSc2nnc(-c3c[nH]c4ccccc34)n2-c2ccccc2)=N/O)cc1
active: RPMI-8226 leukemia 9.81%
inactive: SR leukemia 10.9% | OVCAR-8 ovarian 29.7% | OVCAR-5 ovarian 55% | OVCAR-4 ovarian 16.8% | SK-OV-3 ovarian 52.1% | IGROV1 ovarian 43.1% | OVCAR-3 ovarian 30.5% | HS 578T breast 38.8% | NCI/ADR-RES ovarian 38.2%

CCOc1ccc(/C=N/NC(=O)Cn2nc(Cc3ccc([N+](=O)[O-])cc3)c3onc(C)c3c2=O)cc1
inactive: SR leukemia 62.7% | RPMI-8226 leukemia 68.9% | OVCAR-5 ovarian 43.8% | SK-OV-3 ovarian 91.3% | IGROV1 ovarian 27.6% | NCI/ADR-RES ovarian 19.4%
active: OVCAR-8 ovarian -16.5% | OVCAR-4 ovarian -34.8% | OVCAR-3 ovarian -37.5% | HS 578T breast -7.55%

CCCn1c(O)c(N=Nc2nc(-c3cc4ccccc4oc3=O)cs2)c2cc(Br)ccc21
inactive: SR leukemia 101% | RPMI-8226 leukemia 97.9% | OVCAR-8 ovarian 105% | OVCAR-5 ovarian 98.3% | OVCAR-4 ovarian 98.9% | SK-OV-3 ovarian 110% | IGROV1 ovarian 106% | OVCAR-3 ovarian 100% | HS 578T breast 83.4% | NCI/ADR-RES ovarian 95.4%

COc1ccc(C(=O)/C=C/c2cc(C(F)(F)F)cc(C(F)(F)F)c2)cc1S(N)(=O)=O
inactive: SK-OV-3 ovarian 20%
active: SR leukemia 5.52% | RPMI-8226 leukemia 3.03% | OVCAR-8 ovarian -29.8% | OVCAR-5 ovarian -93.6% | OVCAR-4 ovarian -80% | IGROV1 ovarian -69% | OVCAR-3 ovarian -88.6% | HS 578T breast -12.8% | NCI/ADR-RES ovarian -34%

CC(=O)C1=C(C)NC(SCC(=O)Nc2ccc(S(=O)(=O)Nc3cc(C)on3)cc2)=NC1c1ccccc1 (stereo not given)
inactive: SR leukemia 94.1% | RPMI-8226 leukemia 99.8% | OVCAR-8 ovarian 107% | OVCAR-5 ovarian 109% | OVCAR-4 ovarian 100% | SK-OV-3 ovarian 101% | IGROV1 ovarian 114% | OVCAR-3 ovarian 107% | HS 578T breast 95.6% | NCI/ADR-RES ovarian 103%

CC1=C(c2cc(-c3ccc(Cl)cc3)c(C#N)c(N)n2)C(c2ccccc2)NC(=S)N1 (stereo not given)
inactive: OVCAR-5 ovarian 93.5% | OVCAR-4 ovarian 81.3% | SK-OV-3 ovarian 126% | IGROV1 ovarian 65.7% | OVCAR-3 ovarian 17.1% | HS 578T breast 75.3% | NCI/ADR-RES ovarian 37.9%
active: SR leukemia 2.54% | RPMI-8226 leukemia 9.51% | OVCAR-8 ovarian 5.74%

O=C(Cc1ccc2c(c1)CN(C1CCC(=O)NC1=O)C2=O)NCCc1ccccc1 (stereo not given)
inactive: SR leukemia 53.5% | RPMI-8226 leukemia 45.6% | OVCAR-5 ovarian 37.6% | OVCAR-4 ovarian 10.6% | SK-OV-3 ovarian 28% | OVCAR-3 ovarian 20.1% | NCI/ADR-RES ovarian 28.4%
active: OVCAR-8 ovarian 4.26% | IGROV1 ovarian 2.99% | HS 578T breast -5.24%

CN1CCc2c(sc3ncnc(N/N=C/c4cn(-c5ccccc5)nc4-c4ccc(Cl)cc4)c23)C1
inactive: RPMI-8226 leukemia 23.7% | OVCAR-5 ovarian 27% | SK-OV-3 ovarian 64% | HS 578T breast 46.6%
active: SR leukemia 8.8% | OVCAR-8 ovarian -26.1% | OVCAR-4 ovarian -9.33% | IGROV1 ovarian 1.89% | OVCAR-3 ovarian -17.2% | NCI/ADR-RES ovarian -35.3%

Cc1ccc(/C(N)=N/c2sc(-c3ccccc3)nc2-c2ccccc2)cc1
inactive: SR leukemia 63.1% | RPMI-8226 leukemia 59.9% | OVCAR-8 ovarian 91.4% | OVCAR-5 ovarian 84.1% | OVCAR-4 ovarian 72% | SK-OV-3 ovarian 87.1% | IGROV1 ovarian 94.3% | OVCAR-3 ovarian 84.7% | HS 578T breast 95% | NCI/ADR-RES ovarian 89.9%

CN(C)CCNC(=O)OCCCCOc1cc(O)c2c(=O)cc(-c3ccccc3)oc2c1
inactive: SK-OV-3 ovarian 99.1% | HS 578T breast 40.7% | NCI/ADR-RES ovarian 27.9%
active: SR leukemia -28.9% | RPMI-8226 leukemia -9.41% | OVCAR-8 ovarian 3.84% | OVCAR-5 ovarian -4.32% | OVCAR-4 ovarian -16.2% | IGROV1 ovarian -9.88% | OVCAR-3 ovarian -77.1%

CCNCCCn1c2c(c3cc(OC)c(OC)cc3c1=O)C(=O)c1cc3c(nc1-2)OCO3
inactive: OVCAR-4 ovarian 57.9% | SK-OV-3 ovarian 35.4% | IGROV1 ovarian 18.4% | HS 578T breast 97.4%
active: SR leukemia -7.45% | RPMI-8226 leukemia -34.7% | OVCAR-8 ovarian -64.5% | OVCAR-5 ovarian -88.7% | OVCAR-3 ovarian -90.1% | NCI/ADR-RES ovarian -30.8%

N#Cc1c(NC(=O)c2cccc(C(F)(F)F)c2)sc2c1CCC(O)=C2
inactive: SR leukemia 14.6% | RPMI-8226 leukemia 25% | OVCAR-8 ovarian 41.6% | OVCAR-5 ovarian 119% | OVCAR-4 ovarian 29.5% | SK-OV-3 ovarian 40.3% | IGROV1 ovarian 34.4% | OVCAR-3 ovarian 36.8% | HS 578T breast 44.1% | NCI/ADR-RES ovarian 18.6%

CCOC(=O)CNC(=O)CN(Cc1ccccc1)C(=O)[C@@]1(C)CCC[C@]2(C)[C@H]3CC4C(C(C)C)=C[C@]3(CC[C@H]21)[C@@H]1C(=O)CCC(=O)[C@H]41
inactive: RPMI-8226 leukemia 19.8% | OVCAR-8 ovarian 58.3% | OVCAR-5 ovarian 97.8% | OVCAR-4 ovarian 49.4% | SK-OV-3 ovarian 96.6% | IGROV1 ovarian 18.2% | OVCAR-3 ovarian 61.1% | HS 578T breast 52.6% | NCI/ADR-RES ovarian 47.9%
active: SR leukemia 8.03%

O=C(CSc1nnc(-c2ccc3nc(-c4ccccc4)[nH]c3c2)o1)Nc1ccc(Br)cc1
inactive: SR leukemia 32.1% | RPMI-8226 leukemia 41% | OVCAR-8 ovarian 24.8% | OVCAR-5 ovarian 86.1% | OVCAR-4 ovarian 81.3% | SK-OV-3 ovarian 80% | IGROV1 ovarian 80.4% | OVCAR-3 ovarian 73.9% | HS 578T breast 79.6% | NCI/ADR-RES ovarian 78.1%

O=C(CNc1nc(-c2ccccc2)cs1)Nc1ccc([N+](=O)[O-])cc1Cl
inactive: SR leukemia 16.7% | RPMI-8226 leukemia 15.5% | OVCAR-8 ovarian 30.4% | OVCAR-5 ovarian 36.4% | OVCAR-4 ovarian 45.4% | SK-OV-3 ovarian 35.8% | IGROV1 ovarian 33.9% | OVCAR-3 ovarian 23.4% | HS 578T breast 17.6%
active: NCI/ADR-RES ovarian -7%

COc1cc2c3c(n(CCCN4CCOCC4)c(=O)c2cc1OC)-c1nc2c(cc1C3=O)OCO2
active: OVCAR-4 ovarian 6.71% | SK-OV-3 ovarian -4.15% | OVCAR-3 ovarian 8.69%
inactive: SR leukemia 12.5% | RPMI-8226 leukemia 18.7% | OVCAR-8 ovarian 30.3% | OVCAR-5 ovarian 37.2% | IGROV1 ovarian 36.7% | HS 578T breast 71.6% | NCI/ADR-RES ovarian 17.1%

N#Cc1ccc(NC(=O)CSc2ccc(-c3ccc(Br)cc3)nn2)cc1
inactive: SR leukemia 46.6% | RPMI-8226 leukemia 57.6% | OVCAR-8 ovarian 76.3% | OVCAR-5 ovarian 88.2% | OVCAR-4 ovarian 59% | SK-OV-3 ovarian 86.1% | IGROV1 ovarian 74.6% | OVCAR-3 ovarian 76.6% | HS 578T breast 72.9% | NCI/ADR-RES ovarian 35.7%
